# Laboratory results from publication PMC7819943, “Rice protein-binding microarrays: a tool to detect cis-acting elements near promoter regions in rice”.
# Over roughly 68,000 sequences, “fluorescence intensity (a.u.)” has its median near 9,100; the highest 2% begin near 16,000. For the sample, the highest values were picked, then their nearest neighbours and some sequences at random.
# Molecular target: OsWRKY34 (Oryza sativa, UniProt Q0JBA9 1-250)
# Experiment: protein-binding microarray (RPBM); PBS, 2% BSA, 51.3 ng/ul salmon testes DNA, 50 uM zinc acetate, 200 nM TF, 25 C, 1 h; high values mean tight binding
# Settings: protein: recombinant; tags: N-terminal polyhistidine and DsRed monomer fusion (pET32a); label: CyDye5-dUTP incorporated in the synthesized complementary strand; 3' TTTTT single-stranded linker to array surface; dsDNA, one strand shown
# Procedure, shortened: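 Transcription factors were each fused at the N-terminus to a polyhistidine tag plus DsRed and expressed in E. coli BL21-CodonPlus before Ni–NTA purification. Binding to a double-stranded custom Agilent array was carried out with 200 nM protein at 25 °C for 1 h in PBS, 2% BSA, salmon testes DNA and 50 µM zinc acetate. The binding signal is per-feature fluorescence intensity, in arbitrary units, on an Axon 4000B scanner.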
# Chain of OsWRKY34 (Q0JBA9 entry or part of it): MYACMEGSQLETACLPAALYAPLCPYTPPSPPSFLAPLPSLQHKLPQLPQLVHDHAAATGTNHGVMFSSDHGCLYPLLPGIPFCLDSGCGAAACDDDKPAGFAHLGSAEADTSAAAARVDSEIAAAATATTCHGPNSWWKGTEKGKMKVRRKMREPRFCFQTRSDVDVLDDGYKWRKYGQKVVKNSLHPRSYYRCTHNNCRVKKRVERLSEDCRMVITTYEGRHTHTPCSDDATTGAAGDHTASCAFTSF
row,Sequence,binding signal
1,CTTTTTTTCCAACGTTTGACCATTTGTCTTATTCAAAAAACGGAGTCACCTAGTGCAG,8560 fluorescence intensity (a.u.)
2,GCTAATAAGTGCTTACATTGTTTTGGATGATCACCAGCAACGGAGTCACCTAGTGCAG,8080 fluorescence intensity (a.u.)
3,AATTCCCAAAATATACAGTTTTTGTTATTCAGATGTTTACCGGAGTCACCTAGTGCAG,8130 fluorescence intensity (a.u.)
4,CGGCTCGGCTCGGCTCGCGCGGCGGCGGCGGCGGGGCGGCCGGAGTCACCTAGTGCAG,8890 fluorescence intensity (a.u.)
5,TATCTAAATATTTGACGCCGTTGACTTTTTAAAACATGTTCGGAGTCACCTAGTGCAG,30900 fluorescence intensity (a.u.)
6,CCATTCTTTCATCTCGCTTCACCTCATCGCCATTGCCATCCGGAGTCACCTAGTGCAG,8810 fluorescence intensity (a.u.)
7,TGGTCAAGCCCTTTTTGATCTTTTTTTTTCTGTCTCATGCCGGAGTCACCTAGTGCAG,9610 fluorescence intensity (a.u.)
8,CCACAGCGCCTCCACTGCCTGCAGGGACGCCACCGCTACCCGGAGTCACCTAGTGCAG,8450 fluorescence intensity (a.u.)
9,TTGCTTGTGTTGGGCCGTAGGGTTTTTGTTTTTTTTTTTGCGGAGTCACCTAGTGCAG,8410 fluorescence intensity (a.u.)
10,CCTCTACGCGCGGCCAACGCCGCCGCCGCCGCCGCCGCTCCGGAGTCACCTAGTGCAG,8370 fluorescence intensity (a.u.)
11,ATCTCGGTCTCTCACAAGACACACAGCTAATTAGCTCTATCGGAGTCACCTAGTGCAG,8470 fluorescence intensity (a.u.)
12,CAGGGTTTGGATGTGGATATGGTTTCTTCAAGGGTATTTTCGGAGTCACCTAGTGCAG,16400 fluorescence intensity (a.u.)
13,AAACATGTTTAAAAAAGTCAACGGCGTCAAACATTTAGGGCGGAGTCACCTAGTGCAG,13800 fluorescence intensity (a.u.)
14,GCGGGGTTCGTGGTGTGTGCGTGTGCGTCTCTCTCTGTCTCGGAGTCACCTAGTGCAG,21100 fluorescence intensity (a.u.)
15,TGCGTACACTCCTTTGAAACCCCATTGCTATGTAGACAATCGGAGTCACCTAGTGCAG,8020 fluorescence intensity (a.u.)
16,TTTTTTTATTTTTTTTGAAATATTTTTTGTTGGGTTTTTTCGGAGTCACCTAGTGCAG,13100 fluorescence intensity (a.u.)
17,GGATATCCGGTTTTGTGGTTGGGTGACGATTTTGTAATTCCGGAGTCACCTAGTGCAG,9010 fluorescence intensity (a.u.)
18,GAGGGGAGGGGTTTGGTTTGCTTGGACACTTTGGTTTGGTCGGAGTCACCTAGTGCAG,20100 fluorescence intensity (a.u.)
19,ATTTGTTTGTTTTTTTAATAAATGATGTTGTTGACTTTTACGGAGTCACCTAGTGCAG,9030 fluorescence intensity (a.u.)
20,GTTCAGTCACTCGCACGCTCGCTCGATCACCCGGCCGCCGCGGAGTCACCTAGTGCAG,10200 fluorescence intensity (a.u.)
21,ATGTGGGTGTGGCATTGTTGGTGTCGGCTGCGCCGCAGCCCGGAGTCACCTAGTGCAG,9630 fluorescence intensity (a.u.)

row,Sequence,binding signal
1,CTTTTTTTTGATTTTTTTTATTTGTGGTTTGGATGTTTTTCGGAGTCACCTAGTGCAG,9280 fluorescence intensity (a.u.)
2,CCACAGTTAATTCCACACATACATGCACGCGTCTATATATCGGAGTCACCTAGTGCAG,11200 fluorescence intensity (a.u.)
3,TTACTACTACCACTCGTTTTCTTGGCTTGGTTTGGTTTGGCGGAGTCACCTAGTGCAG,13000 fluorescence intensity (a.u.)
4,TGTTATTATGTTTCAGGAATACTTCCTCTGGTTATAAATACGGAGTCACCTAGTGCAG,9850 fluorescence intensity (a.u.)
5,TCTCGCTCCTCATGCTCCTCTCCCGGCGGCGACGCTATGCCGGAGTCACCTAGTGCAG,8080 fluorescence intensity (a.u.)
6,CCTTCGCTCGCCACGTGGCAGCCGCTAGTCCTTATCGCCGCGGAGTCACCTAGTGCAG,10300 fluorescence intensity (a.u.)
7,TTAGGTCGGGTTTTTCCCGTTTCTCGTTTCTATGGCGATGCGGAGTCACCTAGTGCAG,8750 fluorescence intensity (a.u.)
8,GTGCGTGTAAACTTTTTTGGGGTTGTTTTGGGCGGTTACTCGGAGTCACCTAGTGCAG,18200 fluorescence intensity (a.u.)
9,AATTATTTTCATTTGCTAAGTTACTATTTCGCATTTTTTTCGGAGTCACCTAGTGCAG,8650 fluorescence intensity (a.u.)
10,ATTCGATTTTCTTGCACCTAAACACATGCAACCCATCATTCGGAGTCACCTAGTGCAG,10100 fluorescence intensity (a.u.)
11,TGGGAGCTTTGCTTGGGGTGTGTGTGTGTTTGGGTGGTGCCGGAGTCACCTAGTGCAG,10900 fluorescence intensity (a.u.)
12,CTTCTTAGCTTCCGTGTCATGTTTCTTTTTGTTATCTTTTCGGAGTCACCTAGTGCAG,10800 fluorescence intensity (a.u.)
13,CACCAAGCATGTCCATGACCTTGCACTCTTGGCTCACTCGCGGAGTCACCTAGTGCAG,8030 fluorescence intensity (a.u.)
14,GGGAGTAGTATTGATTTGACCATCGTTGACCAAGAATAAGCGGAGTCACCTAGTGCAG,17400 fluorescence intensity (a.u.)
15,ACGACAAGAACCACCTCTCTCTCTCTCTCTCACTGTCCACCGGAGTCACCTAGTGCAG,9040 fluorescence intensity (a.u.)
16,TGATTTGCGCGAGGGTTTGGTTTGGTTTGGTTTGAGTCGACGGAGTCACCTAGTGCAG,19200 fluorescence intensity (a.u.)
17,ATTTGTATTTGTTTTTTGTTTGTTAGTATTAGGGTGCTTTCGGAGTCACCTAGTGCAG,9720 fluorescence intensity (a.u.)
18,TACCGAACCTTTGGCATATTGACCCTTTTGGCCTTTTATACGGAGTCACCTAGTGCAG,12200 fluorescence intensity (a.u.)
19,ACCGTCGTCAGCAACGCCGCTACTGCCACTGCAATTGCCGCGGAGTCACCTAGTGCAG,8320 fluorescence intensity (a.u.)
20,TCACGCATCGGCGCCGCCCTCCGGCCAGCAGCGACTCGCCCGGAGTCACCTAGTGCAG,44600 fluorescence intensity (a.u.)
21,ACCCACCACATCGACGCGACCACACTCCACACAAGCCATGCGGAGTCACCTAGTGCAG,10100 fluorescence intensity (a.u.)
